Measured values as given in PubChem BioAssay (Tox21).
Several values for one entry are separate records, joined by “and”; a condition that tells them apart may be missing. Equal entries are not always repeated. Unmarked numbers belong to inactive results. Records with an inconclusive call do not appear. Activity calls are given as the source filed them. Calls come from the whole dose curve; as a rule, active = well fitted curve in the direction sought with a large enough effect in the repeat runs; inconclusive = weak or mixed curves; inactive = no such curve, though single readings can be large; an effect the other way counts as inactive or inconclusive.

Key:
[1] = Caspase-3/7 induction in CHO-K1 cells by small molecules, qHTS cell viability counter screen (AID 1346979); note: potency is the fitted concentration of half-maximal effect; nearly all actives have a fitted effect of over 35% in size
Method in brief: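 Cytotoxicity counter screen run in parallel with the caspase-3/7 assay: CHO-K1 cells, 16hr compound treatment at 37C, then CellTiter-Fluor for 1hr before fluorescence reading.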

[2] = Caspase-3/7 induction in HepG2 cells by small molecules, qHTS cell viability counter screen (AID 1346981); note: nearly all actives have a fitted effect of over 30% in size; note: potency is the fitted concentration of half-maximal effect
Method in brief: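 Viability determined by CellTiter-Fluor fluorescence in HepG2 wells also used for the luminescent Caspase-Glo 3/7 read. Compounds were present for 16 hr at 37 C, 5% CO2 before reagent addition.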

[3] = target: Nuclear receptor subfamily 1 group I member 2 (Rattus norvegicus) (UniProt Q9R1A7); experiment: Rat pregnane X receptor (rPXR) activation by small molecules, qHTS assay (AID 1346983); conditions: rPXR luciferase reporter cells, One-Glo luminescence, 24 h; max activation: active compounds read high; note: nearly all actives have a fitted effect of over 20% in size; note: potency is the fitted concentration of half-maximal effect; for max activation: % is set by controls: 0 for no effect and ±100 for the full control effect
Method in brief: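 Luminescent readout (One-Glo luciferase, 30 min room temperature) followed 24 hr compound treatment at 37 C of rPXR cells plated 2,000 per well and preincubated 5hr; qHTS format with compounds delivered in DMSO.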

[4] = target: Voltage-gated inwardly rectifying potassium channel KCNH2 (Homo sapiens) (UniProt Q12809); experiment: Human Ether-a-go-go-Related Gene (hERG) channel small molecule antagonists: fluorescence cell-based qHTS assay (AID 1671200); note: nearly all actives have a fitted effect of over 50% in size; note: potency is the fitted concentration of half-maximal effect
Method in brief: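 Fluorescence at 540 nm emission (480 nm excitation) was recorded kinetically for 2 min at 1-second intervals once the thallium-containing stimulus reached cells previously loaded with FluxOR II dye.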

[5] = target: Nuclear receptor subfamily 1 group I member 2 (Homo sapiens) (UniProt O75469); experiment: Human pregnane X receptor (PXR) small molecule agonists, qHTS assay (AID 1346982); note: nearly all actives have a fitted effect of over 35% in size; note: potency is the fitted concentration of half-maximal effect; for activation: % is set by controls: 0 for no effect and ±100 for the full control effect
Method in brief: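 Compound-induced hPXR transactivation of a CYP3A4 luciferase reporter was scored in HepG2 PXR-Luc cells over 24 hr at 37 C, 5% CO2, by luminescence.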

[6] = target: Cytochrome P450 1A2 (Homo sapiens) (UniProt P05177); experiment: Cytochrome P450 Family 1 Subfamily A Member 2 (CYP1A2) small molecule antagonists: luciferase reporter qHTS assay (AID 1671199); note: nearly all actives have a fitted effect of over 50% in size; note: potency is the fitted concentration of half-maximal effect
Method in brief: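 Enzymatic CYP1A2 assay, human, luminescent: 10 min compound–enzyme–substrate preincubation, 1 h NADPH-dependent turnover, 20 min detection step, room temperature throughout. Reduced light indicates lower CYP1A2 activity.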

[7] = target: Cytochrome P450 3A4 (Homo sapiens) (UniProt P08684); experiment: Cytochrome P450 Family 3 Subfamily A Member 4 (CYP3A4) small molecule antagonists: luciferase reporter qHTS assay (AID 1671201); note: nearly all actives have a fitted effect of over 50% in size; note: potency is the fitted concentration of half-maximal effect
Method in brief: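 qHTS, 1536-well. CYP3A4 + proluciferin substrate, cpd 10 min RT → NADPH regen 1 h RT → detection reagent 20 min → luminescence (RLU). Ketoconazole positive control.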

[8] = Caspase-3/7 induction in CHO-K1 cells by small molecules, qHTS assay (AID 1346980); note: % is set by controls: 0 for no effect and ±100 for the full control effect; nearly all actives have a fitted effect of over 15% in size
Method in brief: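 Luminescent Caspase-Glo 3/7 read (30min, room temperature) quantified apoptosis induction. Cells were wild-type CHO-K1, treated with compound for 17hr at 37 C and 5% CO2.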

[9] = target: Nuclear receptor subfamily 1 group I member 2 (Homo sapiens) (UniProt O75469); experiment: CYP3A4 induction through human pregnane X receptor (PXR) by small molecules, qHTS assay (AID 1346984); note: nearly all actives have a fitted effect of over 40% in size; note: potency is the fitted concentration of half-maximal effect; for activation: % is set by controls: 0 for no effect and ±100 for the full control effect
Method in brief: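 Readings come from a luciferase reporter: DPX-2 cells, which are HepG2 cotransfected with PXR and a CYP3A4-promoter construct, were exposed to test compounds for 24 h at 37C before One-Glo detection.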

[10] = target: Nuclear receptor subfamily 1 group I member 2 (Homo sapiens) (UniProt O75469); experiment: Human pregnane X receptor (PXR) activation by small molecules, qHTS assay (AID 1346985); note: % is set by controls: 0 for no effect and ±100 for the full control effect; nearly all actives have a fitted effect of over 40% in size
Method in brief: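 DPX-2 cells (HepG2 co-transfected with a PXR response element and a CYP3A4-promoter luciferase construct) were seeded at 2,000 per well, rested 5 hr at 37C, then exposed to DMSO-dissolved compounds for 24 hr. Activation was read as luciferase luminescence.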

[11] = target: Cytochrome P450 2C19 (Homo sapiens) (UniProt P33261); experiment: Cytochrome P450 Family 2 Subfamily C Member 19 (CYP2C19) small molecule antagonists: luciferase reporter qHTS assay (AID 1671197); note: nearly all actives have a fitted effect of over 65% in size; note: potency is the fitted concentration of half-maximal effect
Method in brief: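 Relative luminescence units recorded 20 min after the detection reagent stopped a 1 h, 37C CYP2C19 reaction on proluciferin substrate, which was started by NADPH regeneration following 10 min room-temperature compound preincubation; ketoconazole positive control.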

[12] = target: Cytochrome P450 2C9 (Homo sapiens) (UniProt P11712); experiment: Cytochrome P450 Family 2 Subfamily C Member 9 (CYP2C9) small molecule antagonists: luciferase reporter qHTS assay (AID 1671198); note: nearly all actives have a fitted effect of over 50% in size; note: potency is the fitted concentration of half-maximal effect
Method in brief: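 Enzyme-substrate mix preincubated with compound 10 min at room temperature; reaction started with NADPH regeneration solution, 1 h 37C. Luminescent luciferin product read after 20 min detection reagent.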

[13] = target: Cytochrome P450 2D6 (Homo sapiens) (UniProt P10635); experiment: Cytochrome P450 Family 2 Subfamily D Member 6 (CYP2D6) small molecule antagonists: luciferase reporter qHTS assay (AID 1671196); note: nearly all actives have a fitted effect of over 50% in size; note: potency is the fitted concentration of half-maximal effect
Method in brief: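 Each well received CYP2D6 with its proluciferin substrate and chemical, sat 10 min, then got NADPH regeneration solution for 1 h at room temperature. Luminescence in RLU served as the activity measure.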

Nuclear receptor subfamily 1 group I member 2 (Homo sapiens), sequence (O75469 whole entry, looked up): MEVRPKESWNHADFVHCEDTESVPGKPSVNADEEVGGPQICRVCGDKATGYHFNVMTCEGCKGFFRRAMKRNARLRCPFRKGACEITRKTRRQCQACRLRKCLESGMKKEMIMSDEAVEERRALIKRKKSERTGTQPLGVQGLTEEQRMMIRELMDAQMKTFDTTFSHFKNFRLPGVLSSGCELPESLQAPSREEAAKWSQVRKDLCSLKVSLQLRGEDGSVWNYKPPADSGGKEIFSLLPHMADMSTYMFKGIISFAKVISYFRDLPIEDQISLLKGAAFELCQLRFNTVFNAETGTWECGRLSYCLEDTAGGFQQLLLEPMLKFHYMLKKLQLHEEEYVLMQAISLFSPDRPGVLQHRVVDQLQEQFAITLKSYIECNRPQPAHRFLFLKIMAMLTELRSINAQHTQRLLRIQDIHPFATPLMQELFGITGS
Nuclear receptor subfamily 1 group I member 2 (Rattus norvegicus), sequence (Q9R1A7 whole entry, looked up): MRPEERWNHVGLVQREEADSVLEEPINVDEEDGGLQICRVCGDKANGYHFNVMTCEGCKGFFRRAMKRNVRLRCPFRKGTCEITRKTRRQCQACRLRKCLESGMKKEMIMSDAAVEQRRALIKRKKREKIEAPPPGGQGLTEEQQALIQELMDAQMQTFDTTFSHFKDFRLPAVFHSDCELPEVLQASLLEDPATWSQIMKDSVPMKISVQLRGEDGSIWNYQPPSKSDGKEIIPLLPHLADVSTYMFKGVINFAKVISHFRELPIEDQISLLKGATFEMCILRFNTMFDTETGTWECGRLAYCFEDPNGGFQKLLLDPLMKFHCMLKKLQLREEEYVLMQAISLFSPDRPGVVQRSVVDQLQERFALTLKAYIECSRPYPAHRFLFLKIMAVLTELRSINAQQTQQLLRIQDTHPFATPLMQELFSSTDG
Cytochrome P450 1A2 (Homo sapiens), sequence (P05177 whole entry, looked up): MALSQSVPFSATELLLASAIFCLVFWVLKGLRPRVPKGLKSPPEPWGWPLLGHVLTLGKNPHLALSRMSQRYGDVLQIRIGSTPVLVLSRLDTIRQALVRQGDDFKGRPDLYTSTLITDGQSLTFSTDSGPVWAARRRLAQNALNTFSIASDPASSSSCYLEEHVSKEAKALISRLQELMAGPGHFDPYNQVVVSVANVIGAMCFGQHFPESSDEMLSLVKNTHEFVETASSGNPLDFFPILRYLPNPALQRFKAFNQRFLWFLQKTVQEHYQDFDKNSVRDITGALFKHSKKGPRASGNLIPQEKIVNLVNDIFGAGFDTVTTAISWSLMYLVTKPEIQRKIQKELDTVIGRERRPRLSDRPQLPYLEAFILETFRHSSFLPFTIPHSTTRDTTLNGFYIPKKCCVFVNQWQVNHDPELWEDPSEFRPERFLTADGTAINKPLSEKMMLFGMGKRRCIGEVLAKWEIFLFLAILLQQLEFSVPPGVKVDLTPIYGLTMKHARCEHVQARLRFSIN
Cytochrome P450 2C9 (Homo sapiens), sequence (P11712 whole entry, looked up): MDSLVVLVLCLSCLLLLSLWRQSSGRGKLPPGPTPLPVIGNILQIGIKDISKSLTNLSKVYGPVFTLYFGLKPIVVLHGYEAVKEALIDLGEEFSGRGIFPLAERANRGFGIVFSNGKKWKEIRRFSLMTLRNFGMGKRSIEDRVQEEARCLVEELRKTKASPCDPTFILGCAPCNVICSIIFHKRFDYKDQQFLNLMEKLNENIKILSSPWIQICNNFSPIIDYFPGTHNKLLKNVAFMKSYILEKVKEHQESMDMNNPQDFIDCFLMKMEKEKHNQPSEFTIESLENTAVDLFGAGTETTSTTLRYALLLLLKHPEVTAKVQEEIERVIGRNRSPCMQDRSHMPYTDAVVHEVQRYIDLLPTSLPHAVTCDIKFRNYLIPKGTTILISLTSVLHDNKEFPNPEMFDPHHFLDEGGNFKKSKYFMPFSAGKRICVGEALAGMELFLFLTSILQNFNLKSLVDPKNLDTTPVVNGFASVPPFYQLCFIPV
Cytochrome P450 2D6 (Homo sapiens), sequence (P10635 whole entry, looked up): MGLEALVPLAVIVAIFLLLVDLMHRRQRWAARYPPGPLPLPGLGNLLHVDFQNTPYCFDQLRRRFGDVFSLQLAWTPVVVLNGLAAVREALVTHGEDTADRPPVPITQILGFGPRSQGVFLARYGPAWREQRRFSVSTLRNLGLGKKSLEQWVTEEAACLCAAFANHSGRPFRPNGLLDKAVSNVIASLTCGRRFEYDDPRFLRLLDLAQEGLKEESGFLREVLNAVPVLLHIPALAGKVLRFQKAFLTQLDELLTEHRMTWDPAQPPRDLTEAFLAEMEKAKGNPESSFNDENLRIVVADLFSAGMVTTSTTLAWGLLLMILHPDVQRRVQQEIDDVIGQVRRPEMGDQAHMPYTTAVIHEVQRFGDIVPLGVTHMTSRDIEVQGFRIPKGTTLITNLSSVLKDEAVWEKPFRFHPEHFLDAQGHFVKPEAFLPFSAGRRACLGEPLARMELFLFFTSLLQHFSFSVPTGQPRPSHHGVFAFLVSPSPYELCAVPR
Voltage-gated inwardly rectifying potassium channel KCNH2 (Homo sapiens), sequence (Q12809 whole entry, looked up): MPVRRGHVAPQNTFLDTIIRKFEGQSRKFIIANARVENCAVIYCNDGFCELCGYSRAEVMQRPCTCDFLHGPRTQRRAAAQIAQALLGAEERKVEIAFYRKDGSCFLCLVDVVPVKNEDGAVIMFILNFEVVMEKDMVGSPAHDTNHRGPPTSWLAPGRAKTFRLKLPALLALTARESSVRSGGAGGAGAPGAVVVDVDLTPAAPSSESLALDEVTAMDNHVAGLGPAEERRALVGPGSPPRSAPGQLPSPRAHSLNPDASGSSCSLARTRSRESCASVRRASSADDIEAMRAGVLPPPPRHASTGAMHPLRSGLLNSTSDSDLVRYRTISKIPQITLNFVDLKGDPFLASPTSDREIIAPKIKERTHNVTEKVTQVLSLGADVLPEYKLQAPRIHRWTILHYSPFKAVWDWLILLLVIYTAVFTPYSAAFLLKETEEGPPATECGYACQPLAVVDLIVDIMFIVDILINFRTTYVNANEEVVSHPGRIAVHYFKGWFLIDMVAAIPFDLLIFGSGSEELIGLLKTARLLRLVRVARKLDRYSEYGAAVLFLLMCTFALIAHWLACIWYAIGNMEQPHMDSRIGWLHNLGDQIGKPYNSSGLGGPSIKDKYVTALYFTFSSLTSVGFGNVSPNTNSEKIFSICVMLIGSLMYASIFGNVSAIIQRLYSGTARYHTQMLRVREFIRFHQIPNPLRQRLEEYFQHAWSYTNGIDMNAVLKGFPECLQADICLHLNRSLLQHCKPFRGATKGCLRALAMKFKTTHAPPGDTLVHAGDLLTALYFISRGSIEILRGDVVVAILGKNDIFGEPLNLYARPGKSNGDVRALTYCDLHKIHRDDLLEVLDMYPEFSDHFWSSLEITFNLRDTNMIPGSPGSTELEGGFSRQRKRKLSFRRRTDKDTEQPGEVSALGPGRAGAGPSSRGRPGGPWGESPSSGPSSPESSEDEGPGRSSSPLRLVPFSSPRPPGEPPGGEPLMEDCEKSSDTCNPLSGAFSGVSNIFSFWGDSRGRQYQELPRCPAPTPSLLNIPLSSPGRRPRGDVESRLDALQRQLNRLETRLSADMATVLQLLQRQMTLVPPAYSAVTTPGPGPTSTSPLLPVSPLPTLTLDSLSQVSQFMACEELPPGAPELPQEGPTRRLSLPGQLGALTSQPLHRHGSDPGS
Cytochrome P450 2C19 (Homo sapiens), sequence (P33261 whole entry, looked up): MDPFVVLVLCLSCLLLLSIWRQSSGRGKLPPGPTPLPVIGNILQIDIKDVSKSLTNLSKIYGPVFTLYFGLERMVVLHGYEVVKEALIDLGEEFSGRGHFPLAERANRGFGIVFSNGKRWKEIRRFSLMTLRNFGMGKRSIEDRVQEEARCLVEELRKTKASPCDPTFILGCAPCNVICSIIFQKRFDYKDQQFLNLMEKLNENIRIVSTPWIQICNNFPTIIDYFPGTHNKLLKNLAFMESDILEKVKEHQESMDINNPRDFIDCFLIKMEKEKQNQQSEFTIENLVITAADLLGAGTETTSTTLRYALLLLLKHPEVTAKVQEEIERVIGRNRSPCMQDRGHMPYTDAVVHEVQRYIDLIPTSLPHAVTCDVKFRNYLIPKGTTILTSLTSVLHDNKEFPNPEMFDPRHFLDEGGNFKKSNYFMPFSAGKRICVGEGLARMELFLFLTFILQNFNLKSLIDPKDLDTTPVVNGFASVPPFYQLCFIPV
Cytochrome P450 3A4 (Homo sapiens), sequence (P08684 whole entry, looked up): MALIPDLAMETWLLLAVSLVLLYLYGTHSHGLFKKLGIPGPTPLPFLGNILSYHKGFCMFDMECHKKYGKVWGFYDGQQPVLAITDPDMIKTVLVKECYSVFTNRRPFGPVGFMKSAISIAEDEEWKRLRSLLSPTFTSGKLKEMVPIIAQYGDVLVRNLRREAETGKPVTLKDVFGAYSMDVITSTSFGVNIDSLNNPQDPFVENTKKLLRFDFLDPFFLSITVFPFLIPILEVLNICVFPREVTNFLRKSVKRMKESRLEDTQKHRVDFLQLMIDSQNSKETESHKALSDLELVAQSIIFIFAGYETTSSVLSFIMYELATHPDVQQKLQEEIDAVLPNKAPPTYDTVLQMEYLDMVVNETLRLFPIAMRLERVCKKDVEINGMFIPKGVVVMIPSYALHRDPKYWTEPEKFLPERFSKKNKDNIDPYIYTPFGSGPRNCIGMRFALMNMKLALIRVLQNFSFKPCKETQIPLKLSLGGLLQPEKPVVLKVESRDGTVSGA

COC(=O)C1=C(C)NC(C)=C(C(=O)OCCCN2CCC(c3ccccc3)(c3ccccc3)CC2)C1c1cccc([N+](=O)[O-])c1 (centres undefined)
Potency [1]: 26.6 µM (active)
Potency [2]: 29.8 µM (active)
Potency [3]: 5.01 µM (active)
Potency [4]: 1.51 µM (active)

O=C1NCN(c2ccccc2)C12CCN(CCCC(c1ccc(F)cc1)c1ccc(F)cc1)CC2
Potency [1]: 33.5 µM (active)
Potency [2]: 26.6 µM (active)
Potency [5]: inactive
Potency [6]: inactive
Potency [4]: 0.19 µM (active)
Potency [7]: inactive

CCCN(CCc1cccs1)[C@H]1CCc2c(O)cccc2C1
Potency [8]: inactive
Potency [2]: inactive
Potency [5]: inactive
max activation [3]: -1.95%
Potency [9]: inactive
Potency [10]: inactive
Potency [11]: 2.45 µM (active)
Potency [12]: 15.5 µM (active)
Potency [4]: 3.01 µM (active)
Potency [7]: inactive

C=CC(=O)OCCOCC(CC)(COCCOC(=O)C=C)COCCOC(=O)C=C
Potency [1]: 8.02 µM (active)
Potency [2]: 63.7 µM (active)
Potency [5]: 28.4 µM (active)
Potency [11]: 23.4 µM (active)
Potency [12]: 26.3 µM (active)
Potency [4]: inactive
Potency [7]: 0.932 µM (active)

NC(=O)c1nc(-c2cccc(-c3cc(F)ccc3OCC(F)(F)C(F)(F)F)c2)n[nH]1
Potency [1]: 54.5 µM (active)
Potency [2]: 61.1 µM (active)
Potency [5]: 61.1 µM (active)
Potency [11]: 28.3 µM (active)
Potency [12]: 28.3 µM (active)
Potency [4]: 43.6 µM (active)

CCCOc1sc(C(=O)N2CCC(c3cc(CN)ccc3F)CC2)c(C)c1Br
Potency [1]: 22.3 µM (active)
Potency [2]: 49.9 µM (active)
Potency [5]: inactive
Potency [13]: 18.3 µM (active)
Potency [11]: 3.66 µM (active)
Potency [12]: 1.63 µM (active)
Potency [6]: 73 µM (active)
Potency [4]: 5.65 µM (active)
Potency [7]: 10.3 µM (active)

CCCCCCCCCCCCCCNCCO
Potency [8]: inactive
Potency [2]: inactive
Potency [5]: inactive
max activation [3]: 11.2%
Potency [9]: inactive
Potency [10]: inactive
Potency [13]: 3.09 µM (active)
Potency [11]: inactive
Potency [12]: inactive
Potency [6]: 28.8 µM (active)
Potency [7]: inactive

CC(=O)Oc1ccc(C2(c3ccc(OC(C)=O)cc3)Oc3ccccc3NC2=O)cc1
Potency [8]: inactive
Potency [2]: inactive
Potency [11]: 6.92 µM (active)
Potency [12]: 2.45 µM (active)
Potency [6]: inactive
Potency [4]: inactive
Potency [7]: inactive

CC(C(O)c1ccccc1)N(C)CCOC(c1ccccc1)c1ccccc1 (centres undefined)
Potency [8]: inactive
Potency [5]: 7.5 µM (active)
Potency [13]: 0.174 µM (active)
Potency [11]: 7.76 µM (active)
Potency [12]: 17.4 µM (active)
Potency [6]: inactive
Potency [4]: 1.69 µM (active)

CC(C)(c1cc(Br)c(OCCO)c(Br)c1)c1cc(Br)c(OCCO)c(Br)c1
Potency [8]: inactive
Potency [5]: 4.75 µM (active)
Potency [11]: 6.94 µM (active)
Potency [12]: 4.38 µM (active)
Potency [6]: 27.6 µM (active)
Potency [7]: 49.2 µM (active)

OCCCS
Potency [8]: inactive
Potency [2]: inactive
Potency [5]: inactive
Potency [13]: inactive
Potency [11]: inactive
Potency [12]: inactive
Potency [6]: inactive
Potency [4]: inactive
Potency [7]: inactive

CNCC[C@H](Oc1cccc2ccccc12)c1cccs1
Potency [8]: inactive
max activation [3]: -8.93%

CN1CCN(C2Cc3ccccc3Sc3ccc(Cl)cc32)CC1 (centres undefined)
Potency [8]: inactive
Potency [5]: inactive
Potency [9]: 31.6 µM (active)
Potency [11]: 11 µM (active)
Potency [6]: inactive
Potency [4]: 0.848 µM (active)

Clc1ccc(C(c2ccccc2Cl)C(Cl)Cl)cc1 (centres undefined)
Potency [8]: inactive
Potency [2]: inactive
Potency [5]: 10.9 µM (active)
Potency [11]: 1.59 µM (active) and 776 nM (active)
Potency [12]: 20 µM (active) and 9.77 µM (active)
Potency [6]: inactive
Potency [7]: inactive

C[n+]1c2cc(N)ccc2cc2ccc(N)cc21 (tested in a mixture with another compound)
Potency [8]: inactive
max activation [3]: -10.5%
Potency [13]: 15.5 µM (active)
Potency [11]: 38.9 µM (active)
Potency [12]: inactive
Potency [6]: 2.19 µM (active)
Potency [4]: inactive
